Test results from PubChem BioAssay (EPA / NIEHS).
The source made the active and inactive calls. How the source made its calls: active means hit-call score of the fitted dose curve at least 0.9, where 1 is the maximum; inactive means score below 0.9.

Key:
[1] = APR_HepG2_P-H2AX_72hr: Apredica 72-hour HepG2 Assay for H2AX Phosphorylation (AID 2282916); conditions: imaging, actives raise or lower the signal;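 further: phospho-histone H2A.x immunostain intensity per cell marking DNA damage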
Method in brief: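 Phospho-histone H2A.x immunofluorescence, multiplexed with Hoechst and c-Jun, quantified by high-content imaging. Compounds applied to HepG2 for 72 h across ten concentrations (0.39–200 uM, 0.5% DMSO), in duplicate; DMSO baseline.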

[2] = APR_HepG2_P-H2AX_24hr: Apredica 24-hour HepG2 Assay for H2AX Phosphorylation (AID 2282920); conditions: high-content imaging, actives raise or lower the signal
Method in brief: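 Human HepG2 liver cells, treated 24 hr with test chemicals (0.39–200 uM, final DMSO 0.5% v/v), are fixed and co-stained for phospho-H2A.x and c-Jun with Hoechst. Imaged intensity is fitted in both directions against DMSO controls.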

[3] = APR_HepG2_StressKinase_72hr: Apredica 72-hour HepG2 Assay for Stress Kinase (AID 2282921); conditions: HepG2 stress kinase (phospho-c-Jun) imaging, actives raise or lower the signal
Method in brief: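 Stress kinase signal is phospho-c-Jun immunofluorescence (1:500 primary, Cy3 secondary) in fixed, permeabilized human HepG2 cells imaged at 20x. Exposure lasted 72 hr over ten concentrations from 0.39 to 200 uM, 0.5% DMSO, in duplicate. Bidirectional fit versus DMSO.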

[4] = APR_HepG2_StressKinase_24hr: Apredica 24-hour HepG2 Assay for Stress Kinase (AID 2282922); conditions: HepG2 stress kinase (phospho-c-Jun) imaging, actives raise or lower the signal
Method in brief: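 After 24 hr compound treatment (up to 200 uM, final DMSO 0.5% v/v), HepG2 cells are fixed and multiplex-labeled; phospho-c-Jun intensity is captured by high-content fluorescence imaging and analyzed relative to DMSO.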

[5] = APR_HepG2_p53Act_72hr: Apredica 72-hour HepG2 Assay for p53 Activation (AID 2282923); conditions: high-content imaging, actives raise or lower the signal;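 further: average cellular p53 protein immunofluorescence intensity in HepG2 cells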
Method in brief: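 After 72 h with compound (ten points, 0.39 to 200 uM, final DMSO 0.5% v/v), fixed HepG2 cells were labelled with sheep anti-p53 and Hoechst 33342 and imaged; gain or loss versus DMSO scored.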

[6] = ATG_CRE_CIS: Attagene CIS-FACTORIAL HepG2 Assay for human cAMP Responsive Element (CRE) binding protein 3 (AID 2282926); conditions: HepG2 CRE cis-reporter, Attagene multiplexed mRNA; actives raise or lower the signal
Method in brief: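 Liver-derived HepG2, transfected with a CRE-containing reporter panel, exposed 24 h; transcript levels sized and quantified by capillary electrophoresis of labelled amplicons; signal changes either way referenced to vehicle.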

[7] = molecular target: CCAAT/enhancer-binding protein beta (Homo sapiens) (UniProt P17676); experiment: ATG_C_EBP_CIS: Attagene CIS-FACTORIAL HepG2 Assay for human CCAAT/Enhancer Binding Protein (C/EBP) beta (AID 2282927); conditions: HepG2 Attagene cis-factorial transcription factor reporter; actives raise or lower the signal
Chain of CCAAT/enhancer-binding protein beta (Homo sapiens) (P17676 whole entry, looked up): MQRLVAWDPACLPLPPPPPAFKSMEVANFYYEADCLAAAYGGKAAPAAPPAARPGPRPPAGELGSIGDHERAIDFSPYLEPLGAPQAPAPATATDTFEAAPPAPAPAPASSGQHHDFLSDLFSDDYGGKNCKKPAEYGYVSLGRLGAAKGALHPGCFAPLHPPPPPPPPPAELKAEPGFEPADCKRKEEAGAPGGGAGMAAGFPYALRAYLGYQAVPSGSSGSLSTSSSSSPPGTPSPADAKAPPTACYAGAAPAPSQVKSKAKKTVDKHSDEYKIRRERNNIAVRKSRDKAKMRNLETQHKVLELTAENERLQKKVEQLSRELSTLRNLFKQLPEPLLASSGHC
Method in brief: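 RT-PCR/capillary electrophoresis fluorescence of reporter mRNA, 24 h post-dose, in HepG2 cells carrying transfected cis-promoter reporter units. Bidirectional curve fitting against DMSO baseline captures gain or loss of signal.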

[8] = ATG_CMV_CIS: Attagene CIS-FACTORIAL HepG2 Assay for human CMV (Internal Marker) (AID 2282928); conditions: HepG2 CMV promoter reporter, transcription factor profiling; actives raise or lower the signal;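 further: endpoint acts as a background internal control marker rather than a target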
Method in brief: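 Bidirectional fits against DMSO are applied to reporter mRNA, read by RT-PCR with capillary electrophoresis, from HepG2 cells exposed 24 h. The endpoint serves as an internal CMV background marker within the cis-factorial reporter panel.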

[9] = molecular target: Aryl hydrocarbon receptor (Homo sapiens) (UniProt P35869); experiment: ATG_Ahr_CIS: Attagene CIS-FACTORIAL HepG2 Assay for human Aryl Hydrocarbon Receptor (Ahr) (AID 2282930); conditions: HepG2 AhR cis-factorial reporter transcription; actives raise or lower the signal
Chain of Aryl hydrocarbon receptor (Homo sapiens) (P35869 whole entry, looked up): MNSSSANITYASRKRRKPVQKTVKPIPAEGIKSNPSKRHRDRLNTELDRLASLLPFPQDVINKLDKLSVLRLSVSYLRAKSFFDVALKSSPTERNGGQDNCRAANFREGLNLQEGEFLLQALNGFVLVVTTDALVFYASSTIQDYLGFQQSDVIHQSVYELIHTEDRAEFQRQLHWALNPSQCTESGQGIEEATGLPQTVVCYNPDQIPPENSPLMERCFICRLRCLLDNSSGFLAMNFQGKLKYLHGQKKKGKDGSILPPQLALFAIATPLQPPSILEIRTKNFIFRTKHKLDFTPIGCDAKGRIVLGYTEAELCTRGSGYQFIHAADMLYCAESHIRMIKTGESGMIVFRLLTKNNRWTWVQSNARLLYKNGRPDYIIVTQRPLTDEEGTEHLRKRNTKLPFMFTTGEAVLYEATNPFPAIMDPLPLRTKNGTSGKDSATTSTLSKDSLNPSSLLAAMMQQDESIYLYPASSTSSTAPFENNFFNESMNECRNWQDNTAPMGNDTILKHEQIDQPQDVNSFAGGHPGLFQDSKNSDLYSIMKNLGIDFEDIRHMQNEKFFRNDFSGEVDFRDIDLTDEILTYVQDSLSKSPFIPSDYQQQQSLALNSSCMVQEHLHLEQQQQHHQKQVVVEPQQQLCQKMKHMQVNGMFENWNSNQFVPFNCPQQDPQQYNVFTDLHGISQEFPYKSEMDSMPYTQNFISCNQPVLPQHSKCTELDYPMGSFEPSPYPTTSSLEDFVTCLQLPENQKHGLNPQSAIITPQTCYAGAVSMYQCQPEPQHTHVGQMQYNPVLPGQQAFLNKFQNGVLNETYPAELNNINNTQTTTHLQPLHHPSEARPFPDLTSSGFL
Method in brief: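 HepG2 cells transiently transfected with cis-element-driven multiplexed reporter transcription units; endogenous transcription factor activity measured as reporter mRNA 24 h after dosing. RT-PCR, 6-FAM labelling, HpaI digestion, capillary electrophoresis; bidirectional fitting versus DMSO baseline.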

[10] = ATG_AP_1_CIS: Attagene CIS-FACTORIAL HepG2 Assay for human Activator Protein 1 (AP-1) (AID 2282931); conditions: HepG2 Attagene cis-factorial AP-1 reporter mRNA; actives raise or lower the signal
Method in brief: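 Cis-regulated reporter units transiently expressed in HepG2 report endogenous transcription-factor activity. Signal: reporter mRNA at 24 h, via RT-PCR and fluorescent capillary electrophoresis. Endpoint derived by bidirectional fitting, DMSO as negative control.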

[11] = ATG_AP_2_CIS: Attagene CIS-FACTORIAL HepG2 Assay for human Activator Protein 2 (AP-2) (AID 2282932); conditions: HepG2 AP-2 cis-reporter, Attagene transcription factor profiling; actives raise or lower the signal
Method in brief: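 Cells (HepG2) transfected with promoter-driven reporter constructs, treated 24 h. Total RNA reverse-transcribed, reporter cDNA PCR-amplified, FAM-labelled by primer extension, digested, resolved by capillary electrophoresis. Activity fitted both directions versus DMSO.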

[12] = ATG_BRE_CIS: Attagene CIS-FACTORIAL HepG2 Assay for human Bone Morphogenetic Protein (BMP) Response Element (BRE) (AID 2282933); conditions: HepG2 BMP response element reporter, Attagene transcription factor profiling; actives raise or lower the signal
Method in brief: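 Gain- or loss-of-signal was derived by bidirectional fitting against DMSO controls. The signal came from reporter mRNA, measured by RT-PCR and capillary electrophoresis, in HepG2 cells transiently carrying multiple reporter units and dosed for 24 h.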

[13] = molecular target: Retinoic acid receptor alpha (Homo sapiens) (UniProt P10276); experiment: ATG_DR5_RAR_CIS: Attagene CIS-FACTORIAL HepG2 Assay for human Retinoic Acid Receptor Alpha (RARE), DR5 submotif (AID 2282934); conditions: HepG2 Attagene cis-factorial RARE DR5 reporter, mRNA; actives raise or lower the signal
Chain of Retinoic acid receptor alpha (Homo sapiens) (P10276 whole entry, looked up): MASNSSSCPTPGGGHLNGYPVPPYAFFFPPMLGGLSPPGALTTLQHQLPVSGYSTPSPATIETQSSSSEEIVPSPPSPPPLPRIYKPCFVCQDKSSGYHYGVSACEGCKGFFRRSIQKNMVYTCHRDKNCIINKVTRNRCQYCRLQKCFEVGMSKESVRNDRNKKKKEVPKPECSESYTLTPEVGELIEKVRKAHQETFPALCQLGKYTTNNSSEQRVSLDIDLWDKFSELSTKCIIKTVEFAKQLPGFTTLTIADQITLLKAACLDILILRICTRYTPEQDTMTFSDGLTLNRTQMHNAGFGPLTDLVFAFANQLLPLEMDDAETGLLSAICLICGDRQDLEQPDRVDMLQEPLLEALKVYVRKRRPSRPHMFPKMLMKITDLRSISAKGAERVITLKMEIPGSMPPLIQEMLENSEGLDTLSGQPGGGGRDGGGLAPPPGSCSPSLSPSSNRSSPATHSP
Method in brief: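 HepG2 cells transiently transfected with multiplexed reporter units under cis (DR5 RARE) promoters, so endogenous transcription factor activity is measured. After 24 h compound exposure, reporter mRNA is quantified by RT-PCR with fluorescent labelling and capillary electrophoresis; bidirectional fitting versus DMSO.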

[14] = molecular target: Transcription factor E2F1 (Homo sapiens) (UniProt Q01094); experiment: ATG_E2F_CIS: Attagene CIS-FACTORIAL HepG2 Assay for human E2F Transcription Factor 1 (AID 2282935); conditions: HepG2 Attagene cis-reporter, E2F reporter RNA transcripts; actives raise or lower the signal
Chain of Transcription factor E2F1 (Homo sapiens) (Q01094 whole entry, looked up): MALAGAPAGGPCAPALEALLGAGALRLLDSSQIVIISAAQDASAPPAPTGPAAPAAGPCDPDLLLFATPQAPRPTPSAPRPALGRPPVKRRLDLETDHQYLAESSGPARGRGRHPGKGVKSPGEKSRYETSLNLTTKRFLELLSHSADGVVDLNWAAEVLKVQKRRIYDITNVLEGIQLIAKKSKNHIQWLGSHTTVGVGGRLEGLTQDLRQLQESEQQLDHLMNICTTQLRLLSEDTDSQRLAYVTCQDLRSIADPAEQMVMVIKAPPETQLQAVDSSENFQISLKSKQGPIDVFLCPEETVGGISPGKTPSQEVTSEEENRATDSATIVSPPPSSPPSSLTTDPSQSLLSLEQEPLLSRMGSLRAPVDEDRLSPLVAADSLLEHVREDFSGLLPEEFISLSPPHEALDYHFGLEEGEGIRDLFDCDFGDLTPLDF
Method in brief: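 First, HepG2 cells were transfected with reporter transcription units. Next, they were dosed for 24 h. Then RNA was isolated, converted to cDNA, PCR-amplified, FAM-labeled, HpaI-digested and analyzed by capillary electrophoresis.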

[15] = APR_HepG2_MitoticArrest_72hr: Apredica 72-hour HepG2 Assay for Mitotic Arrest (AID 2282918); conditions: high-content imaging, actives raise or lower the signal
Method in brief: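 Using high-content imaging of fixed HepG2 cells, phospho-histone H3 signal was measured following a 72 hr incubation with ten-point compound dilutions up to 200 uM. DMSO served as the negative control and baseline for bidirectional curve fitting.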

[16] = APR_HepG2_MicrotubuleCSK_72hr: Apredica 72-hour HepG2 Assay for Microtubule CSK Stabilty (AID 2282919); conditions: HepG2 microtubule cytoskeleton, high-content imaging, actives raise or lower the signal
Method in brief: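 Ten-point dosing (0.39–200 uM, 0.5% DMSO) of HepG2 for 72 hr, with taxol as the cytoskeletal positive control. The cells were formaldehyde-fixed and then stained with alpha-tubulin/Cy5 and Hoechst. Imaging at 20x used a −2 um Z offset for tubulin.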

[17] = APR_HepG2_MitoMass_72hr: Apredica 72-hour HepG2 Assay for Mitochondrial Mass (AID 2282924); conditions: high-content imaging, actives raise or lower the signal;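 further: MitoTracker Red CMXRos stain intensity per cell imaged as mitochondrial mass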
Method in brief: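 Steps: treat HepG2 72 hr (0.39–200 uM, duplicate wells); load MitoTracker Red CMXRos, 250 nM, 30 min; fix with 3.7% formaldehyde, permeabilise with 0.5% Triton X-100; capture images, nuclei via Hoechst 33342; fit bidirectionally against DMSO.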

[18] = ATG_DR4_LXR_CIS: Attagene CIS-FACTORIAL HepG2 Assay for human Liver X Receptor (LXR), DR4 submotif (AID 2282929); conditions: HepG2 Attagene DR4 cis-reporter, mRNA transcription; actives raise or lower the signal
Method in brief: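 DR4 cis-reporter in HepG2, 24 h exposure. Detection: RT-PCR, 6-FAM labelling, CE fragment analysis. Endpoint fitted bidirectionally, DMSO = baseline.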

[19] = APR_HepG2_NuclearSize_72hr: Apredica 72-hour HepG2 Assay for Nuclear Size (AID 2282925); conditions: high-content imaging, actives raise or lower the signal
Method in brief: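 Compounds (0.39–200 uM, final DMSO 0.5%) were applied to HepG2 for 72 hr. Cells were then formaldehyde-fixed, permeabilized and labelled with Hoechst 33342. Nuclear diameter was quantified from six images per well.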

Measured: AC50

C[N+](C)(C)CC1CO1 (stereo unspecified)
not listed: [15] | [16] | [17] | [18] | [19]
inactive: all other assays above

Nc1ccc([N+](=O)[O-])cc1
not listed: [9] | [12] | [13] | [19]
inactive: all other assays above

CCCCCOC(=O)c1ccccc1C(=O)OCCCCC
active: [18] 150 µM | [10] 77.2 µM
not listed: [12] | [13] | [19]
inactive: all other assays above

[As]#[In]
active: [9] 65 µM
not listed: [12] | [14] | [19]
inactive: all other assays above

CC(C)COC(=O)c1ccccc1C(=O)OCC(C)C
active: [15] 67 µM | [2] 77.3 µM | [17] 84.7 µM | [6] 59.3 µM | [8] 67.5 µM | [10] 70.3 µM | [12] 110 µM
not listed: [5] | [18]
inactive: all other assays above

COc1cc(C=O)cc2c1[C@H](COC(N)=O)[C@]1(OC(C)=O)ON2C[C@H]2[C@@H]1N2C(C)=O
active: [6] 33.4 µM | [7] 61 µM | [9] 0.314 µM | [10] 61.4 µM | [11] 33.4 µM | [14] 61.5 µM
not listed: [12] | [13] | [18] | [19]
inactive: all other assays above

Nc1ccc(N=Nc2ccccc2)cc1
active: [1] 63.4 µM | [5] 71.1 µM | [9] 25.4 µM | [11] 169 µM
not listed: [12] | [14] | [15] | [16] | [17]
inactive: all other assays above

ClCCOCCCl
not listed: [19]
inactive: all other assays above

Nc1cc(Cl)cc(C(=O)O)c1Cl
active: [9] 58 µM
not listed: [12] | [14] | [18]
inactive: all other assays above

CCC(C)c1ccc(O)cc1 (stereo unspecified)
active: [6] 59.7 µM | [8] 65.8 µM | [10] 69.8 µM | [12] 100 µM
not listed: [9] | [13] | [14] | [18]
inactive: all other assays above

CCCCCCCCCCCCCN1CC(C)OC(C)C1 (stereo unspecified)
active: [2] 76.6 µM | [8] 33.4 µM | [10] 50.9 µM | [12] 50 µM
not listed: [19]
inactive: all other assays above

Oc1ccc2ccc3cccc4ccc1c2c34
active: [1] 50.3 µM | [15] 63.9 µM | [16] 85.4 µM | [2] 62.9 µM | [4] 80.8 µM | [17] 46.4 µM | [18] 11.1 µM
not listed: [9] | [19]
inactive: all other assays above
